# In the supplement of paper PMC10338343:
# ± gives the standard deviation.
# Columns and labels:
# [1] = tested on: MILI (PIWIL2) piRISC loaded with L1MC piRNA (26 nt); assay: pre-steady-state target cleavage rate (min^-1); guide: L1MC piRNA 5'p-UAACUAAAUACUAUGCAAGCUGUAGG; higher = faster piRNA-guided slicing of the target;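 also: 1 nM active piRISC with 0.1 nM target library at 33 °C single turnover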
# Procedure, shortened: (§1)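 The pre-steady-state cleavage rate was calculated from a burst-and-steady-state fit. Data came from Cleave-'n-Seq, in which […] transcribed, DNA-blocked target RNA library was mixed with 1 nM active affinity-purified piRISC carrying one synthetic guide, with or without 500 nM GTSF1 partner protein, in HEPES–potassium acetate buffer at 33 °C for 0–8 or 0–960 min. Uncleaved targets were sequenced and normalised to depth and to weakly complementary targets, three trials were pooled, and k3 was capped at 0.0001 min^-1.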
# [2] = tested on: EfPiwi piRISC loaded with L1MC piRNA (26 nt); assay: pre-steady-state target cleavage rate (min^-1); auxiliary factor: 500 nM Ephydatia muelleri Gtsf1; guide: L1MC piRNA 5'p-UAACUAAAUACUAUGCAAGCUGUAGG; MIWI and MILI are mouse PIWI proteins and EfPiwi is from a freshwater sponge; tags in brackets are library labels; higher = faster piRNA-guided slicing of the target
# Procedure, shortened: as §1
# [3] = auxiliary factor: 500 nM mouse GTSF1
# [4] = auxiliary factor: none (no GTSF1)
Sequence,"pre-steady-state target cleavage rate [1, 3]","pre-steady-state target cleavage rate [1, 4]",pre-steady-state target cleavage rate [2]
UCCUGGAUGAGCUUGGAUAGUAUUUAGUUA,0.163 ± 0.011,0.00612 ± 0.0024,0.0043 ± 0.0033
UCCUGGAUGAGCUUGCAUAGUAUUUAGGUUA,0.195 ± 0.028,0.0044 ± 0.0031,0.0031 ± 0.002
UCCUGCUACAGCUUGCAUAGUAUUAUAGUUA,0.189 ± 0.021,0.00585 ± 0.0024,0.0103 ± 0.0037
UCCUGGAUGAGACUUGCAUAGUAUUUAGUUA,0.186 ± 0.021,0.00953 ± 0.0028,0.00434 ± 0.003
UCCUGGUACAGCUUGCUUAGUAAUUAGUUA,0.128 ± 0.036,0.0116 ± 0.0032,0.00675 ± 0.0033
UCCUCCUACAGCUUGCAUAGUAUUUCAGUUA,0.463 ± 0.073,0.0049 ± 0.0029,0.00437 ± 0.0022
UCCUGGAUGAGCUUGAAUAGUAUUUAGUUA,0.216 ± 0.011,0.00728 ± 0.0023,0.00419 ± 0.0027
UCCUGGUACAGCAAGCAUAGUAUUUAGUUA,0.232 ± 0.018,0.00852 ± 0.0027,0.00653 ± 0.0021
UCCUGGAUGUGCUUGCAUAGUAUUAAGUUA,0.162 ± 0.025,0.00745 ± 0.0021,0.00372 ± 0.0032
UCCUGCUACGGCUUGCAUAGUAUUUAGUUA,0.276 ± 0.021,0.00977 ± 0.0025,0.00972 ± 0.0027
UCCUGUUACAGCUUGCAUAGUAUUUAGUUA,0.328 ± 0.018,0.0102 ± 0.0034,0.231 ± 0.07
UCCUGGAACAGCUUGCAUAGUAGUUAGUUA,0.138 ± 0.018,0.00378 ± 0.0026,0.00926 ± 0.0027
UCCUGGAUGAGCUUCGCAUAGUAUUUAGUUA,0.258 ± 0.02,0.00539 ± 0.0022,0.0219 ± 0.0059
UCCUCCUACAGCUUGCAAUGUAUUUAGUUA,0.101 ± 0.015,0.00693 ± 0.0023,0.0107 ± 0.0042
UCCUGGAACAGCUUGCAUAGUAUGUAGUUA,0.206 ± 0.034,0.00343 ± 0.003,0.00302 ± 0.0021
UCCUGGAUCAUGCUUGCAUAGUAUUUAGUUA,0.18 ± 0.019,0.00983 ± 0.0024,0.0911 ± 0.025
UCCUGGUACAGCUUGCAAACUAUUUAGUUA,0.0345 ± 0.007,0.00378 ± 0.0028,0.00276 ± 0.0022
UCCUGGAUGAGCAUGCAAAGUAUUUAGUUA,0.056 ± 0.011,0.00571 ± 0.002,0.00414 ± 0.0036
UCCUCCUACAGCUAGCAUUGUAUUUAGUUA,0.184 ± 0.013,0.00496 ± 0.0019,0.0127 ± 0.0042
UCCUGCUAGAGCUUGCAUAGUAUUAAGUUA,0.256 ± 0.033,0.00303 ± 0.0024,0.00624 ± 0.0022
UCCUGCUACAGCUUGCAUAGUAUUAAGUUA,0.245 ± 0.028,0.0047 ± 0.0024,0.0064 ± 0.0019
UCCUGCUACAGGUUGGAUAGUAUUUAGUUA,0.204 ± 0.018,0.00926 ± 0.0025,0.00793 ± 0.0027
UCCUGGAUGAGCUUGCAUAGUGUUUAGUUA,0.117 ± 0.016,0.00732 ± 0.0031,0.00987 ± 0.0028
UCCUGGAUCAGCUUGCAUAGUAUUUAGUUUA,0.358 ± 0.025,0.00718 ± 0.0026,0.0394 ± 0.011
UCCUGGAUGUGCUUGCAUGGUAUUUAGUUA,0.086 ± 0.014,0.0124 ± 0.0032,0.0043 ± 0.0042
UCCUGGAUCAGCUUGCAUAGUAUUUAAGUUA,0.251 ± 0.025,0.0108 ± 0.0029,0.00608 ± 0.0023

Sequence,"pre-steady-state target cleavage rate [1, 3]","pre-steady-state target cleavage rate [1, 4]",pre-steady-state target cleavage rate [2]
UCCUGGAACAGCUCUGCAUAGUAUUUAGUUA,0.268 ± 0.012,0.00871 ± 0.0031,0.0165 ± 0.005
UCCUGCUACAGCUUGCAUAGUACUUUAGUUA,0.194 ± 0.025,0.00825 ± 0.0022,0.00465 ± 0.0015
UCCUGGAUCAGCUUGCUUAGUAAUUAGUUA,0.212 ± 0.022,0.00689 ± 0.0022,0.0988 ± 0.033
UCCUGGAACAGCUUGCAUAGUAUAUUAGUUA,0.247 ± 0.019,0.00778 ± 0.0024,0.0104 ± 0.0043
UCCUCCGACAGCUUGCAUAGUAUUUAGUUA,0.25 ± 0.017,0.00881 ± 0.0021,0.101 ± 0.026
UCCUGGAUCAGCUAGCAUACUAUUUAGUUA,0.0859 ± 0.012,0.00444 ± 0.0019,0.00342 ± 0.0018
UCCUGGAUGAGCUUGCUUAGUAUUUAGUAA,0.155 ± 0.022,0.00595 ± 0.0027,0.00265 ± 0.0025
UCCUCCUACAGCUUGCAUAGUGUUUAGUUA,0.211 ± 0.017,0.00543 ± 0.0025,0.0149 ± 0.0041
UCCUGGAUGUGCUUGCAUAGUAUUUUGUUA,0.0696 ± 0.019,0.00381 ± 0.0032,0.00341 ± 0.0026
UCCUCCUAGAGCUUGCAUAGUAAUUAGUUA,0.264 ± 0.029,0.00317 ± 0.0031,0.011 ± 0.0039
UCCUCCUACAGCUUGCAUAGUAUUUAGUAA,0.246 ± 0.021,0.00585 ± 0.0026,0.0113 ± 0.005
UCCUCCUACAGCUUGCAUAGUAUUAAGUUA,0.178 ± 0.026,0.00415 ± 0.0024,0.00589 ± 0.0029
UCCUGGUACAGGUAGCAUAGUAUUUAGUUA,0.21 ± 0.021,0.00976 ± 0.0036,0.00853 ± 0.0036
UCCUGGUAGAGCUUGCAUAGUAUAUAGUUA,0.207 ± 0.027,0.00638 ± 0.0021,0.0131 ± 0.0051
UCCUGGAACAGCUUGCAUAGUAAUUAGUUA,0.268 ± 0.022,0.00705 ± 0.0022,0.00814 ± 0.0027
UCCUCCUACUGCUUGCAUAGUAUUUAGUUA,0.27 ± 0.016,0.00899 ± 0.0022,0.0494 ± 0.015
UCCUGGAUCAGCUUGCAGAGUAUUUAGUUA,0.111 ± 0.015,0.00641 ± 0.002,0.00715 ± 0.0022
UCCUGGAUCAGCUAGCAUAGUAUUUAGUAA,0.219 ± 0.012,0.00665 ± 0.0023,0.00362 ± 0.0032
UCCUCCUAGAGCUUGGAUAGUAUUUAGUUA,0.217 ± 0.013,0.00594 ± 0.0019,0.0312 ± 0.0067
UCCUGGUACAGCUUGCAUGGUAUUUAGUUA,0.298 ± 0.021,0.0136 ± 0.0044,0.00828 ± 0.0033
UCCUGGAAGAGCUUGCAAAGUAUUUAGUUA,0.075 ± 0.012,0.00782 ± 0.0029,0.018 ± 0.005
UCCUGGUACUGGUUGCAUAGUAUUUAGUUA,0.162 ± 0.042,0.0125 ± 0.0045,0.0054 ± 0.0031
UCCUGGAUCAGGUUGCAUAGUAUUUUGUUA,0.101 ± 0.015,0.00364 ± 0.0028,0.00406 ± 0.0022
UCCUCCUACAGCUUCCUUAGUAUUUAGUUA,0.216 ± 0.025,0.00443 ± 0.002,0.00472 ± 0.0022
UCCUCCUACAGCUUGCUUAGUAUUUUGUUA,0.133 ± 0.016,0.0026 ± 0.0026,0.00532 ± 0.0028
